Values joined by “and” are separate entries in the source; they are usually repeats but may differ in a detail not shown here. Identical values can stand only once. Records with an inconclusive call do not appear. Entries that show only a call come without a potency. Active and inactive are the calls of the source. The call rests on the fitted dose curve; in most records, active means well fitted cell-killing curve with a large enough effect in the repeat runs; inconclusive means weak or mixed curves; inactive means no such curve, though single readings can be large or run the other way.
Test: qHTS assay to identify small molecule antagonists of the peroxisome proliferator-activated receptor delta (PPARd) signaling pathway - cell viability counter screen (AID 743213); further: nearly all actives have a fitted effect of over 50% in size
Conditions: PPARd-bla HEK293H viability, CellTiter-Glo luminescence, 17 h; series mostly up to 62 µM
Text: U.S. Tox21 Program National Center for Advancing Translational Sciences [NCATS] NIH Chemical Genomics Center [NCGC] U.S. Environmental Protection Agency [EPA] National Institutes of Environmental Health Sciences [NIEHS] National Toxicology Program [NTP] U.S. Food and Drug Administration [FDA] Tox21 Assay Overview: The peroxisome proliferator-activated receptors (PPARs) are lipid-activated transcription factors of the nuclear receptor superfamily with three distinct subtypes namely PPAR alpha, PPAR delta (PPARd) and PPAR gamma. All these subtypes heterodimerizes with Retinoid X receptor (RXR) and have different physiological functions. […] To identify the compounds that inhibit PPAR-delta signaling, GeneBLAzer PPAR delta UAS-bla HEK293H cell line (Invitrogen, Carlsbad, CA, USA) containing a beta-lactamase reporter gene under the control of an Upstream Activator Sequence (UAS) was used to screen the Tox21 compound library. The cytotoxicity of the Tox21 compound library against the PPARd-bla cell line was tested in parallel by measuring the cell viability using CellTiter-Glo assay (Promega, Madison, WI) in the same wells.
Tox21 Assay Protocol Summary: PPARd-bla cells were dispensed at 3000 cells/5uL/well in 1536-well black wall/clear bottom plates using a Multidrop Combi (Thermo Fisher Scientific, Waltham, MA) dispenser. After the assay plates were incubated at 37 C and 5% CO2 for 5 h, 23 nL of compounds dissolved in DMSO, positive controls or DMSO only was transferred to the assay plate by a Pintool station (Kalypsys, San Diego, CA), followed by addition of 1ul L165041 (300 nM, final concentration in the wells). The assay plates were incubated at 37 C for 17 h, and then 1 uL of LiveBLAzerTM B/G FRET substrate was added using a Bioraptr Flying Reagent Dispenser (FRD) workstation (Beckman Coulter, Indianapolis, IN, USA). The assay plates were incubated at room temperature for 2 h and fluorescence intensity was measured by an Envision plate reader (PerkinElmer, Shelton, CT). For cell viability readout that measures cytotoxicity, 3 ul/well of CellTiter-Glo reagent was added into the assay plates using a Bioraptr FRD. After 30 min incubation at room temperature, the luminescence intensity in the plates was measured using a ViewLux plate reader (PerkinElmer).
With `CC(C)(O)c1cnn2c(-c3ccc(F)c(-c4c(F)cccc4C#N)c3)cnc2n1` the Potency was “inactive”. With `C=CC(=O)OCCCCOC(=O)C=C` the Potency was 43.6 µM (active). With `C[C@H]1CC[C@@H]2[C@@H](C)[C@H]3[C@H](C[C@H]4[C@@H]5CC=C6CC(O[C@@H]7O[C@H](CO)[C@H](O)[C@H](O[C@@H]8O[C@H](CO)[C@@H](O)[C@H](O)[C@H]8O)[C@H]7O[C@H]7O[C@@H](C)[C@H](O)[C@@H](O)[C@H]7O)CC[C@]6(C)[C@H]5CC[C@]34C)N2C1` (stereo not given in full) the Potency was 25.3 µM (active). With `O=C1c2ccccc2C(=O)C1C(=O)C(c1ccccc1)c1ccc(Cl)cc1` (stereo not given) the Potency was “inactive”. In the case of `C[C@@H]1CC[C@@]2(OC1)O[C@H]1[C@@H](O)[C@H]3[C@@H]4CC[C@H]5C[C@@H](O[C@@H]6O[C@H](CO)[C@H](O[C@@H]7O[C@H](CO)[C@@H](O)[C@H](O[C@@H]8OC[C@@H](O)[C@H](O)[C@H]8O)[C@H]7O[C@@H]7O[C@H](CO)[C@@H](O)[C@H](O[C@@H]8O[C@H](CO)[C@@H](O)[C@H](O)[C@H]8O)[C@H]7O)[C@H](O)[C@H]6O)[C@H](O)C[C@]5(C)[C@H]4CC[C@]3(C)[C@H]1[C@@H]2C`, the Potency is reported as 4.63 µM (active). With `CCCCCCCCCCCCCCCCCCn1cc[n+](C)c1` the Potency was 7.72 µM (active). In the case of `O=C/C(Cl)=C(/Cl)C(=O)O`, the Potency is reported as “inactive”. With `Oc1ccc(C2(c3ccc(O)cc3)c3ccccc3-c3ccccc32)cc1` the Potency was 13.8 µM (active). With `O=c1c(C2CC(c3ccc(-c4ccc(Br)cc4)cc3)Cc3ccccc32)c(O)sc2ccccc12` (stereo not given) the Potency was “inactive”. With `CCCCCCCCCCCCCCCC[n+]1ccccc1` the Potency was 25.7 µM (active) and 21.9 µM (active) and 24.2 µM (active). In the case of `C[C@]12CC[C@H]3[C@@H](CCC4=CC(=O)CC[C@@]43C)[C@@H]1CC[C@@H]2O`, the Potency is reported as “inactive”. With `Clc1ccc(C(Cl)(Cl)Cl)c(Cl)c1` the Potency was “inactive”. For `c1ccc2c(c1)[nH]c1cnccc12`, the Potency was “inactive”. With `CCCN(CC)CC1COC2(CCC(C(C)(C)C)CC2)O1` (stereo not given) the Potency was “inactive”. In the case of `CCc1nn(C)c(C(=O)NCc2ccc(C(C)(C)C)cc2)c1Cl`, the Potency is reported as 43.6 µM (active). With `CCCCCCCCCCCCCCCC[N+](C)(C)C` the Potency was 21.1 µM (active) and 3.89 µM (active). With `Clc1ccc(C(c2ccccc2Cl)C(Cl)(Cl)Cl)cc1` (stereo not given) the Potency was “inactive”. For `CN(C)c1ccc(N=Nc2ccccc2)cc1`, the Potency was “inactive”. For `CC(C)CC(C)Nc1ccc(Nc2ccccc2)cc1` (stereo not given), the Potency was 38.3 µM (active). With `CCC[CH2][Sn]([CH2]CCC)([CH2]CCC)[O]C(=O)c1ccccc1` the Potency was 1.38 µM (active). With `CCOCCOC(C)=O` the Potency was “inactive”. With `CCCCN(CCCC)C(=S)[S-].CCCCN(CCCC)C(=S)[S-].[Zn+2]` the Potency was 12.3 µM (active). For `Nc1ccccc1C(=O)OC/C=C/c1ccccc1`, the Potency was “inactive”. For `Cc1cc(N=Nc2ccccc2C)ccc1N`, the Potency was “inactive”. With `CC[C@H](C)[C@H]1O[C@]2(C=C[C@@H]1C)C[C@@H]1C[C@@H](C/C=C(\C)[C@@H](O[C@H]3C[C@H](OC)[C@@H](O[C@H]4C[C@H](OC)[C@@H](O)[C@H](C)O4)[C@H](C)O3)[C@@H](C)/C=C/C=C3\CO[C@@H]4[C@H](O)C(C)=C[C@@H](C(=O)O1)[C@]34O)O2` the Potency was 9.15 µM (active). For `CCCCCCCCCCCCCC[P+](CCCCCC)(CCCCCC)CCCCCC` (tested in a mixture with another compound), the Potency was 11 µM (active). With `Cc1ccc(OP(=O)(Oc2ccccc2)Oc2ccccc2)cc1` the Potency was “inactive”. In the case of `O=C(O)C1C2CCC(O2)C1C(=O)O` (stereo not given), the Potency is reported as “inactive”. In the case of `[Hg+2].[I-].[I-]`, the Potency is reported as 3.47 µM (active). With `Clc1ccc(-c2ccc(Cl)c(Cl)c2Cl)c(Cl)c1Cl` the Potency was “inactive”. In the case of `CCOC(=O)C1(c2ccccc2)CCN(CCC(C#N)(c2ccccc2)c2ccccc2)CC1`, the Potency is reported as “inactive”. With `Cn1cc(C2=C(c3cn(C4CCN(Cc5ccccn5)CC4)c4ccccc34)C(=O)NC2=O)c2ccccc21` the Potency was “inactive”. With `CCCN(CCC)CCc1c[nH]c2ccccc12` the Potency was “inactive”. In the case of `COc1ccc(OC)c(CC(C)N)c1` (stereo not given), the Potency is reported as “inactive”. With `CCCCCCCCCCCCBr` the Potency was “inactive”. With `N#CCCSCCC#N` the Potency was “inactive”. For `CC1(C)CN=C(NN=C(/C=C/c2ccc(C(F)(F)F)cc2)/C=C/c2ccc(C(F)(F)F)cc2)NC1`, the Potency was 6.92 µM (active). With `CC(c1ccc(O)cc1)c1ccc(O)cc1` the Potency was “inactive”. With `CCN` the Potency was “inactive”. With `CC(C)(C)c1cc([N+](=O)[O-])cc(C(C)(C)C)c1O` the Potency was “inactive”.
Potency means the concentration at half of the fitted maximal effect.
